Experimental data taken from the supplement of paper PMC9694430.
Structures can show the parent of a compound that is named as a salt.

Each molecule was assayed on LOC_OS01G60700-cb002 (assay: thermal shift delta Tm vs DMSO control; higher = stronger stabilization (binding)). Details: 12.5 µM; protein concentration 2 µM.
Method in brief: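 The melting temperature shift given here is a triplicate mean, measured against protein that received only DMSO. Melting temperatures came from Boltzmann fits of differential scanning fluorimetry data on E. coli-expressed, purified rice kinase domain constructs. Each 19.5 μl well contained 2 μM kinase, 100 mM potassium phosphate pH 7.5, 150 mM NaCl, 10% glycerol, 5 × SYPRO Orange and compound in DMSO. Plates were scanned from 25°C to 95°C at 0.05°C/s.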

Row | Compound | thermal shift delta Tm
1 | COc1cc2ncnc(Oc3ccc(CC(=O)Nc4cnn(C(C)C)c4)cc3)c2cc1OC | 1.1 °C
2 | CN1C(=O)[C@@H](NC(=O)c2n[nH]c(Cc3ccccc3)n2)COc2ccccc21 | 0.2 °C
3 | N[C@@H]1CCCN(c2c(/C=C3\SC(=O)NC3=O)cccc2-c2ccccc2)C1 | 0.8 °C
4 | Cc1cc(C(C)Nc2ccccc2)c2nc(N3CCOCC3)cc(=O)n2c1 (centres undefined) | 0.52 °C
5 | CC#CC(=O)N1CC[C@@H](n2c(=O)n(-c3ccc(Oc4ccccc4)cc3)c3c(N)ncnc32)C1 [ONO-4059 (GS-4059) hydrochloride] | 0.99 °C
6 | COc1cc(OC)c(C=C2C(=O)Nc3ccccc32)c(OC)c1 | 0.97 °C
7 | O=C(Nc1cnn2ccc(N3CCC[C@@H]3c3cc(F)ccc3F)nc12)N1CC[C@H](O)C1 [Larotrectinib (LOXO-101) sulfate] | 0.28 °C
8 | C[C@H](NC(=O)/C(C#N)=C/c1cccc(Br)n1)c1ccccc1 | -0.53 °C
9 | Nc1nccc(Oc2ccc3c(C(=O)Nc4cccc(C(F)(F)F)c4)cccc3c2)n1 | 0.86 °C
10 | Oc1cccc(-c2nc(N3CCOCC3)c3oc4ncccc4c3n2)c1 | 1.37 °C
11 | O=C(c1ccc(Nc2nccc(-c3cc4ccccc4s3)n2)cc1)N1CCC(N2CCCC2)CC1 [IKK-16 (IKK Inhibitor VII)] | 0.43 °C
12 | Cc1cc(C(=O)NOCCO)c(Nc2ccc(I)cc2F)n(C)c1=O | 0.64 °C
13 | c1nc2c(NC3CCCCC3)nc(Nc3ccc(N4CCOCC4)cc3)nc2[nH]1 [Reversine] | 1.27 °C
14 | CC#CC(=O)N1CCC[C@H]1c1nc(-c2ccc(C(=O)Nc3ccccn3)cc2)c2c(N)nccn12 [Acalabrutinib (ACP-196)] | 1.14 °C
